{"source": "PubChem BioAssay AID652145", "about": "(The Scripps Research Institute Molecular Screening Center, 2013)", "note": "This is one part of the list. A number with no mark means an inactive call. Active and inactive are the calls of the source. No rule for the calls is given here."}
{"assay": "GDH-TPI coupling enzyme inhibitors, dose response, artefact control for M. tuberculosis FBA inhibitor project, biochemical, fluorescence, IC50 (AID 652145)", "conditions": "GDH-TPI coupled enzyme assay, artifact counterscreen"}
{"compound": "CC(=O)N1C(=O)/C(=C2\\SC(=S)N(NC(=O)c3ccc(O)cc3)C2=O)c2ccccc21", "IC50": "> 10 µM"}
{"compound": "CCOc1c2ccc(C(=O)NC3CCCc4ccccc43)cc2nn1CC", "note": "(centres undefined)", "IC50": "1.79 µM (active)"}
{"compound": "Cn1cccc1-c1nc2ccccc2n1C", "IC50": "5.56 µM (active)"}
{"compound": "CC(=O)N1CCN(C(=O)c2cc(-c3ccc(Cl)s3)nc3ccccc23)CC1", "IC50": "2.27 µM (active)"}
{"compound": "CCCNC(=O)c1c(N)n(-c2ccc(S(N)(=O)=O)cc2)c2nc3ccccc3nc12", "IC50": "2.08 µM (active)"}
{"compound": "O=C1C(=O)N(c2ccccc2)C(c2ccccc2)C1c1ccccc1", "note": "(centres undefined)", "IC50": "> 10 µM"}
{"compound": "O=C(NCc1cccc(Cl)c1)C1=CC=CN2CCS(=O)(=O)N=C12", "IC50": "4.94 µM (active)"}
{"compound": "COc1ccc2oc(=O)c(C(=O)NCc3ccccn3)cc2c1", "IC50": "1.9 µM (active)"}
{"compound": "N#Cc1c(N2CCCCC2)nc(N)c2c(N)nc(SCC(=O)O)cc12", "IC50": "> 10 µM"}
